23 compounds from PubChem BioAssay (EPA / NIEHS) can be followed below.

A short description of assay [1]: ATG_GRE_CIS: Attagene CIS-FACTORIAL HepG2 Assay for human Glucocorticoid Response Elements (GRE) (AID 2282947). Conditions: HepG2 GRE cis-reporter, Attagene multiplex mRNA; actives raise or lower the signal. The gist of the method:
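Endogenous transcription factor activity is read through cis-element reporter constructs transiently transfected into HepG2 cells. After 24 h treatment, labelled RT-PCR products are resolved by capillary electrophoresis; DMSO sets baseline for bidirectional curve fitting.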

Assay [2] is described as follows: ATG_ISRE_CIS: Attagene CIS-FACTORIAL HepG2 Assay for human Interferon Regulatory Factor 1 (IRF1) binding to an Interferon-Stimulated Response Element (ISRE) (AID 2282948). The following applies: HepG2 ISRE cis-reporter (Attagene), mRNA transcription readout; actives raise or lower the signal. The procedure, abridged: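 Quantitation relies on labelled RT-PCR fragments separated by capillary electrophoresis. Human HepG2 cells bearing cis-promoter reporter constructs were treated 24 h; DMSO served as baseline for bidirectional fitting.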

Assay [3] is described as follows: ATG_M_32_CIS: Attagene CIS-FACTORIAL HepG2 Assay for M32 Transcription Factor (Internal Marker) (AID 2282949).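 Further: background control marker of the multiplexed CIS panel rather than a real target.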 Conditions: HepG2 Attagene cis-factorial M32 reporter, mRNA; actives raise or lower the signal. The gist of the method: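 Internal background marker read-out: RT-PCR/capillary electrophoresis fluorescence of reporter transcripts from transiently transfected HepG2 cells after 24 h chemical exposure. Activity fitted bidirectionally relative to DMSO negative control.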

Assay [4] can be described thus: ATG_M_06_CIS: Attagene CIS-FACTORIAL HepG2 Assay for M06 Transcription Factor (Internal Marker) (AID 2282950). The following applies: HepG2 Attagene CIS-FACTORIAL M06 internal marker reporter; actives raise or lower the signal. The procedure, abridged:
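Steps: transfect HepG2 with multiplexed cis-element reporter constructs; dose chemical 24 h; extract RNA with DNase treatment; reverse-transcribe, PCR-amplify, 6-FAM label, HpaI digest; separate fragments by capillary electrophoresis. Activity fitted both directions versus DMSO.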

Assay [5] has as its target Hypoxia-inducible factor 1-alpha (Homo sapiens) (UniProt Q16665). Kind of assay: ATG_HIF1a_CIS: Attagene CIS-FACTORIAL HepG2 Assay for human Hypoxia Inducible Factor 1 (HIF1A) (AID 2282951). The following applies: HepG2 Attagene cis-factorial HIF1a reporter transcription; actives raise or lower the signal. The gist of the method: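 Measures endogenous transcription-factor activity through cis-regulated reporter mRNA in HepG2. Cells dosed 24 h; transcripts quantified by RT-PCR with 6-FAM-labelled products separated by capillary electrophoresis; DMSO serves as negative control.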

For assay [6], the target named is Hepatocyte nuclear factor 6 (Homo sapiens) (UniProt Q9UBC0). Kind of assay: ATG_HNF6_CIS: Attagene CIS-FACTORIAL HepG2 Assay for human Hepatocyte Nuclear Factor 6 (HNF6) (AID 2282952). Conditions: HepG2 Attagene cis-factorial HNF6 reporter transcription; actives raise or lower the signal. The gist of the method:
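HepG2 cells transiently transfected with cis-element-driven multiplexed reporter units measuring endogenous transcription factor activity. After 24 h exposure, reporter mRNA quantified by RT-PCR, FAM-labelled fragments and capillary electrophoresis; bidirectional fitting versus DMSO.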

Assay [7] addresses Heat shock factor protein 1 (Homo sapiens) (UniProt Q00613). Put plainly: ATG_HSE_CIS: Attagene CIS-FACTORIAL HepG2 Assay for human Heat Shock Transcription Factor 1 (HSE) (AID 2282953). The following applies: HepG2 HSE cis-reporter, Attagene RNA transcription; actives raise or lower the signal. The procedure, abridged: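 Cells were transfected with cis-element-driven reporter constructs, dosed for 24 h, then total RNA was reverse-transcribed and reporter cDNA amplified, FAM-labelled and digested with HpaI. Fragments were resolved by capillary electrophoresis; gain or loss was fitted against DMSO.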

Assay [8] can be described thus: ATG_MRE_CIS: Attagene CIS-FACTORIAL HepG2 Assay for human Metal Responsive Element (MRE) (AID 2282954). The following applies: HepG2 MRE cis-reporter transcription, Attagene multiplex; actives raise or lower the signal. The procedure, abridged:
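Fluorescent reporter fragments separated by capillary electrophoresis give mRNA induction for the MRE unit after 24 h treatment of transfected HepG2 cells. Endogenous transcription-factor activity is read; DMSO serves as negative control and baseline.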

The nature of assay [9]: ATG_PBREM_CIS: Attagene CIS-FACTORIAL HepG2 Assay for human Phenobarbital-responsive Enhancer Module (PBREM) (AID 2282955). Conditions: HepG2 PBREM cis-reporter, Attagene multiplexed transcription; actives raise or lower the signal. The procedure, abridged:
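Fluorescence of labelled reporter cDNA fragments, resolved by capillary electrophoresis, gives mRNA induction in transfected HepG2 cells treated for 24 h; DMSO serves as negative control and baseline.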

The target of assay [10] is Paired box protein Pax-6 (Homo sapiens) (UniProt P26367). Put plainly: ATG_Pax6_CIS: Attagene CIS-FACTORIAL HepG2 Assay for human Paired Box 6 (PAX6) (AID 2282956). The following applies: HepG2 CIS-FACTORIAL PAX6 reporter transcription, RNA readout; actives raise or lower the signal. The procedure, abridged: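 After twenty-four hours of chemical exposure, transfected HepG2 cells are harvested for RNA. Cis-promoter reporter transcripts are amplified, fluorescently labelled and sized by capillary electrophoresis, with gain and loss of signal scored against DMSO.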
Sequence of Paired box protein Pax-6 (Homo sapiens) (P26367 whole entry, looked up): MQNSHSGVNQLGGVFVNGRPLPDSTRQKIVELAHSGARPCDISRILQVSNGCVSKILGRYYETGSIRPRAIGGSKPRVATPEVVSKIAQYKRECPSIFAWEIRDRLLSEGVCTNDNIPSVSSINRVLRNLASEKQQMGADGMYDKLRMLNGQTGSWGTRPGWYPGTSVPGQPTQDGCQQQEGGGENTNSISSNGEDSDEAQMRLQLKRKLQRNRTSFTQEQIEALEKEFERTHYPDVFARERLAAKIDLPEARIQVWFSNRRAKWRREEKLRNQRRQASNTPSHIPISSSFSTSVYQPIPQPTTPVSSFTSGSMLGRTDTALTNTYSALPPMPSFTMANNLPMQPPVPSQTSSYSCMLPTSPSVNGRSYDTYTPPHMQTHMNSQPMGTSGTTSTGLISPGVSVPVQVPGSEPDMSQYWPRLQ

Active and inactive are the calls of the source. How the source made its calls: active means hit-call score of the fitted dose curve at least 0.9, where 1 is the maximum; inactive means score below 0.9.

Sequence of Heat shock factor protein 1 (Homo sapiens) (Q00613 whole entry, looked up, the tested form may be a part): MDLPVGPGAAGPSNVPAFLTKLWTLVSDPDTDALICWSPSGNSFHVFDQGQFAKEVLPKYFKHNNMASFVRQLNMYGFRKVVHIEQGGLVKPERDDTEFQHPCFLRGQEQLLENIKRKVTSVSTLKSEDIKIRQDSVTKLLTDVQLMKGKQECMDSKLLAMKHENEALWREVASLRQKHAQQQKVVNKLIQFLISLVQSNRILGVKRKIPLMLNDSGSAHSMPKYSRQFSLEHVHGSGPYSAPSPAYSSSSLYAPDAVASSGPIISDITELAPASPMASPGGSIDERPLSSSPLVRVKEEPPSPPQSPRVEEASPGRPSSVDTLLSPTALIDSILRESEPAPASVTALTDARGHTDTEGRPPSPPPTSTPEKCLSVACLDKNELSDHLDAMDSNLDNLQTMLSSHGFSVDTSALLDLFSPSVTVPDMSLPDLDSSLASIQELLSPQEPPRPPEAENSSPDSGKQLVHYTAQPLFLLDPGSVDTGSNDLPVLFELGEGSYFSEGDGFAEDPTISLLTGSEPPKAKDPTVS
Sequence of Hypoxia-inducible factor 1-alpha (Homo sapiens) (Q16665 whole entry, looked up): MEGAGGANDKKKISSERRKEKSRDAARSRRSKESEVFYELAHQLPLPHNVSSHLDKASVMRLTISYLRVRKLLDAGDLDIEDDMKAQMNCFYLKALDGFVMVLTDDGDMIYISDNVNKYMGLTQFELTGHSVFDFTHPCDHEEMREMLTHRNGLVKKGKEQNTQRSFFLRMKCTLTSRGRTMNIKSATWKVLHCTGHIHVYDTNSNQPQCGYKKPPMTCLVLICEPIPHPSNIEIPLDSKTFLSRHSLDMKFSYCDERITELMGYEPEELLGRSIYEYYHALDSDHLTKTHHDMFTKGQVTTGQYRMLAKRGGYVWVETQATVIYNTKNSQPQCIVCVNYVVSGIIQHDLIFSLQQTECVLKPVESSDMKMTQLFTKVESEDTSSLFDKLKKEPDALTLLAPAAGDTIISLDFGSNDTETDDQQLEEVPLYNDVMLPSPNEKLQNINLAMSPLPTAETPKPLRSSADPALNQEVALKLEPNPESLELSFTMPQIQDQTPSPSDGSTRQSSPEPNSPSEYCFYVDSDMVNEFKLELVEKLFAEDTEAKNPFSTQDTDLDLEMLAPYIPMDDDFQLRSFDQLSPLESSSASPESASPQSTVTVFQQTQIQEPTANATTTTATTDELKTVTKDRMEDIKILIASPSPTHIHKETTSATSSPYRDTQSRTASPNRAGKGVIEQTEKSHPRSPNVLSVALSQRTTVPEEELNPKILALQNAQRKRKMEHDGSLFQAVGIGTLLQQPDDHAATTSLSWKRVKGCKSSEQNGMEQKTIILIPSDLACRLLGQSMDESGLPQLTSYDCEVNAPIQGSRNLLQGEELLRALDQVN
Sequence of Hepatocyte nuclear factor 6 (Homo sapiens) (Q9UBC0 whole entry, looked up, the tested form may be a part): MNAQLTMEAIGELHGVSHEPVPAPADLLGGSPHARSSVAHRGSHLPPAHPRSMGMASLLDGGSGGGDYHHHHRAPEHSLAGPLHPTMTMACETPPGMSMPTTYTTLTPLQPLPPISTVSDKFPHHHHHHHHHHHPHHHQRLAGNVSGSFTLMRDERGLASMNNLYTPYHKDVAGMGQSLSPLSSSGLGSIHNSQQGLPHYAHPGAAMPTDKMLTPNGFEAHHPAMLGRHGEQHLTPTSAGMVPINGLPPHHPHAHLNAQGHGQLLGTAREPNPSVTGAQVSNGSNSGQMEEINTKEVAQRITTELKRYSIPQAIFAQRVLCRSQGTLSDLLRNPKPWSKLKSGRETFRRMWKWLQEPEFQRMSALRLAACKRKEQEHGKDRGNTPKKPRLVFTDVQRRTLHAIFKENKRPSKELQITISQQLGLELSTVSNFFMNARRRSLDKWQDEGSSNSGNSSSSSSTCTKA

For orientation: AC50 means the concentration at which the activity in the assay is half-maximal. In the case of `N[C@@H](Cc1cc(I)c(Oc2cc(I)c(O)c(I)c2)c(I)c1)C(=O)O`, the compound was classed as inactive in assay [1], in assay [2], in assay [3], in [4], in assay [6] and in assay [7]. The call in assay [10] was inactive. Also, the AC50 in assay [5] was 18.9 µM (active); in assay [8] it was 27.8 µM (active); in assay [9] it was 11.2 µM (active).

Turning to `CCCC(=O)OC(C)(C)Cc1ccccc1`, the compound was classed as inactive in assay [1], in assay [2], in [3], in [4], in assay [5] and in [6]. In addition, the outcome in assay [7], in [8], in assay [9] and in assay [10] was inactive.

With `CC(C)(C)OC(=O)c1ccc(O)cc1`, the outcome in assay [1], in assay [2], in assay [3], in assay [4], in assay [5] and in [6] was inactive. Besides, the outcome in [9] and in assay [10] was inactive. The AC50 in assay [7] was 159 µM (active); in assay [8] it was 100 µM (active).

Turning to `CN1CCOCC1`, the result in assay [1], in assay [2], in assay [4], in assay [5], in assay [6] and in assay [7] was inactive. The compound was called inactive in assay [8], in assay [9] and in [10]. In assay [3], the AC50 is 100 µM (active).

Take `C=C(C)C(=O)OCC(CC)(COC(=O)C(=C)C)COC(=O)C(=C)C`: the call in [1], in assay [2], in [3], in assay [4], in assay [5] and in assay [6] was inactive. Moreover, the compound was called inactive in assay [7], in assay [8], in assay [9] and in [10].

Consider `C=CCCCCCCCCCC`, for which the compound was called inactive in [1], in assay [2], in assay [3], in assay [4], in [5] and in assay [6]. Moreover, the call in [7], in assay [8], in assay [9] and in assay [10] was inactive.

In the case of `CCc1ncc(C)[nH]1`, the result in [1], in assay [2], in assay [3], in [4], in [5] and in assay [6] was inactive. Moreover, the compound was called inactive in assay [7], in [8], in assay [9] and in [10].

For the compound `N#Cc1ccc(CC(=O)c2cccc(C(F)(F)F)c2)cc1`, the outcome in assay [1], in [2], in assay [3], in assay [4], in assay [5] and in assay [6] was inactive. Besides, the outcome in [9] and in assay [10] was inactive. In addition, the AC50 is 150 µM (active) in [7] and 100 µM (active) in [8].

On to `CC1=C(Br)C(=O)C(Br)=C/C1=C(/c1ccccc1S(=O)(=O)O)c1cc(Br)c(O)c(Br)c1C`, for which the compound was called inactive in assay [1], in [2], in [3], in assay [4], in assay [5] and in assay [6]. Besides, the compound was called inactive in [7], in assay [8], in assay [9] and in [10].

As to `CCc1cc(Cc2cc(CC)cc(C(C)(C)C)c2O)c(O)c(C(C)(C)C)c1`, the outcome in assay [1], in assay [3], in assay [4], in [6] and in assay [9] was inactive. The AC50 in assay [2] was 17.4 µM (active); in assay [5], 16.7 µM (active); in assay [7], 18.5 µM (active); in assay [8] it was 18.1 µM (active); in [10], 16.6 µM (active).

For `CCCCCCCC(=O)OCC(O)CO` (stereo not given), the call in assay [1], in assay [2], in assay [3], in assay [4], in assay [5] and in assay [6] was inactive. In addition, the compound was classed as inactive in [7], in assay [8], in [9] and in assay [10].

Consider `CCC(C)c1cc([N+](=O)[O-])cc([N+](=O)[O-])c1OC(=O)OC(C)C` (stereo not given), for which the result in assay [1], in assay [4], in assay [5], in assay [6] and in assay [9] was inactive. The AC50 was 24.3 µM (active) in assay [2]; 49.2 µM (active) in [3]; 26.6 µM (active) in assay [7]; 34.8 µM (active) in assay [8]; 25.9 µM (active) in assay [10].

Regarding `C=C(C)C(=O)OCCOCCOCCOC(=O)C(=C)C`, the compound was classed as inactive in assay [1], in [2], in [3], in [4], in assay [5] and in [6]. Also, the call in assay [7], in [8], in [9] and in assay [10] was inactive.

As for `O=CCc1ccccc1`, the call in assay [1], in assay [2], in assay [3], in assay [4], in assay [5] and in assay [6] was inactive. The outcome in assay [7], in assay [8], in assay [9] and in [10] was inactive.

As to `Oc1c(Cl)cc(Cl)c(Cl)c1Cc1c(O)c(Cl)cc(Cl)c1Cl`, the result in [1], in assay [3], in assay [4] and in assay [6] was inactive. For the same compound, the AC50 in assay [2] was 6 µM (active); in assay [5], 8.52 µM (active); in assay [7] it was 17.1 µM (active); in assay [8], 9.9 µM (active); in [9], 1.12 µM (active); in assay [10], 11.1 µM (active).

Take `C=CC(=C)CCCC(C)(C)OC(C)=O`: the outcome in assay [1], in [2], in assay [3], in assay [4], in assay [5] and in assay [6] was inactive. In addition, the call in assay [7], in assay [8], in assay [9] and in assay [10] was inactive.

Regarding `CCOc1ccc(N=Nc2ccc(C=Cc3ccc(N=Nc4ccc(OCC)cc4)cc3S(=O)(=O)O)c(S(=O)(=O)O)c2)cc1`, the outcome in assay [1], in [2], in assay [3], in [4], in [5] and in assay [6] was inactive. For the same compound, the call in [7], in assay [8], in assay [9] and in assay [10] was inactive.

As for `COC(C)(C)CCO`, the compound was called inactive in [1], in [2], in assay [3], in [4], in [5] and in assay [6]. Further, the call in assay [7], in assay [8], in [9] and in assay [10] was inactive.

As for `CC(=O)O[C@H]1C[C@@H]2CC[C@@]1(C)C2(C)C`, the compound was called inactive in [1], in [2], in assay [3], in assay [4], in assay [5] and in [6]. Moreover, the result in [7], in [8], in assay [9] and in [10] was inactive.

Take `CN(C)C(=S)SC(=S)N(C)C`: the outcome in [1], in assay [2], in [3], in assay [4], in assay [5] and in [6] was inactive. Besides, the call in [7], in assay [9] and in [10] was inactive. The AC50 in assay [8] is 100 µM (active).

`CCCCCCCCCCCCCC(=O)OCC(O)CO` (stereo not given): the outcome in assay [1], in [2], in [3], in assay [4], in assay [5] and in assay [6] was inactive. Besides, the compound was classed as inactive in [7], in [8], in [9] and in assay [10].

As to `C1CCOC1`, the compound was classed as inactive in assay [1], in assay [2], in assay [3], in assay [4], in assay [5] and in [6]. Further, the result in [7], in [8], in assay [9] and in [10] was inactive.

For the compound `CCO/C=C1\N=C(c2ccccc2)OC1=O`, the compound was classed as inactive in assay [1], in assay [2], in assay [3], in assay [4], in assay [5] and in assay [6]. Also, the compound was classed as inactive in [7], in assay [8], in assay [9] and in [10].
